In ChEMBL document CHEMBL3988442, “University of Dundee, Small-Polar-MMV Screening Library” (2021):

These compounds were tested against AMP-activated protein kinase, AMPK (Homo sapiens) (UniProt P54646+O43741+P54619+Q9UGJ0+Q9Y478+Q13131+Q9UGI9) (assay: AMP-dependent Kinase enzyme assay. An in vitro enzyme assay that detects ADP turnover that is directly proportional to AMPK activity. This uses naive AMPK that is activated during the assay with MK-8722). Details: 30 µM.
Assay type: functional
Set-up: scale not given: direction of the effect not stated beside the values
Cn1ccnc1C1(O)CCN(C(=O)CCc2ccccc2)CC1 showed a Percent Effect of 8.55%.
Compound OC(CNCc1nnc2ccccn12)c1ccc2c(c1)OCCCO2 (stereo not given) has a Percent Effect of 9.77%.
For COCCC(=O)N1CCCC(CCC(=O)NCc2ccccc2F)C1 (stereo not given), the Percent Effect was 8.91%.
CC(C)OCCS(=O)(=O)N1CCN(Cc2cccn2C)CC1 was tested, and the Percent Effect was -4.58%.
Work on CC(C)(C)OC(=O)N(CCNS(=O)(=O)N1CCOCC1)C1CC1 yielded a Percent Effect of 8.24%.
In the case of O=C(CNC(=O)c1ccccc1I)NCc1ccccc1F, the Percent Effect is reported as 4.78%.
Compound CN(Cc1cn(CC2CCNCC2)nn1)CC1CCCCO1 (stereo not given) has a Percent Effect of 7.46%.
Cn1ccnc1-c1cn(CCc2nnc(N)s2)nn1 gave a Percent Effect of -14.9%.
Compound CCc1ccc(C(=O)NC2CCN(c3ccn(C)n3)C2)o1 (stereo not given) has a Percent Effect of 1.78%.
For Nc1nc(CC(=O)N2CCCC(CCc3cccc(F)c3)C2)cc(=O)[nH]1 (stereo not given), the Percent Effect was -9.77%.
COc1cc(COCC2CCN(Cc3cccnc3)CC2)cc(OC)c1 was tested, and the Percent Effect was 1.38%.
For COc1cc(CNC(=O)COC2CCCCC2)ccc1O, the Percent Effect was -0.805%.
COc1ccnc(CNc2nc(C)nc3ccsc23)c1 was tested, and the Percent Effect was -0.808%.
For CC(C(=O)N1CCCCC1)N1CCN(c2ncc(Cl)cn2)CC1 (stereo not given), the Percent Effect was -3.64%.
CC(C#N)NS(=O)(=O)c1cccc(C(C)C)c1 (stereo not given) gave a Percent Effect of 0.482%.
CC(C)(C)NC(=O)CNc1ncc(Br)cn1 showed a Percent Effect of 7.93%.
With CC(C)c1ccccc1NC(=O)N1C[C@@H]2CC[C@H](C1)N(C)C2=O the Percent Effect was -7.67%.
Compound CC(CN1CCOCC1)NC(=O)N1CCN(S(C)(=O)=O)CC1 (stereo not given) has a Percent Effect of 8.74%.
For NC(=O)c1cc(C2CCCN(CCc3ccc4c(c3)CCO4)C2)n[nH]1 (stereo not given), the Percent Effect was 3.33%.
For Cc1cc(C[S+]([O-])Cc2ccccc2F)on1 (stereo not given), the Percent Effect was 6.4%.
O=C(COC1CCCC1)NCc1ccc(O)c(F)c1 gave a Percent Effect of 8.07%.
Work on O=C(Nc1ccc(-n2ccc(C(=O)O)n2)cc1)c1ccccc1 yielded a Percent Effect of 4.07%.
For CC(C)[C@@H]1CN(c2ccc(F)cn2)C[C@H]1NS(C)(=O)=O, the Percent Effect was -3.59%.
In the case of CC(=O)N1CCC(NC(=O)CN2CCCc3c(C)ccc(F)c32)CC1, the Percent Effect is reported as 5.92%.
With COc1ccc(OC)c(S(=O)(=O)NC(=O)C(C)OC)c1 (stereo not given) the Percent Effect was -3.05%.
In the case of Clc1ccc(N2CCC(OCC3CCCCO3)CC2)nc1 (stereo not given), the Percent Effect is reported as 3.4%.
NC(=O)CN(Cc1ncc(-c2ccc(Cl)cc2)o1)C1CCCC1 gave a Percent Effect of -5.3%.
Compound COc1ccc(Oc2cc(CN)ccn2)cc1 has a Percent Effect of -36.1%.
Compound CNC(=O)c1ccnc(N2CCCC(COc3cccc(C)c3)C2)c1 (stereo not given) has a Percent Effect of 29.8%.
Compound Cc1ccc(S(=O)(=O)Cc2nsc(N(C)C)n2)c(C)c1 has a Percent Effect of -0.477%.
With Cc1nc(CN2CCCC2Cn2cccn2)nc2ccccc12 (stereo not given) the Percent Effect was -8.75%.
Work on Cn1cnnc1C1CCCN(c2nc3ccccc3o2)C1 (stereo not given) yielded a Percent Effect of -1.42%.
CC(C)COc1cncc(N(C)C2CCN(c3ncccn3)CC2)n1 showed a Percent Effect of 7.4%.
For CC(C)c1cc(NCc2csc(C(C)C)n2)nc(N)n1, the Percent Effect was -7.72%.
Work on CN(CC1(CO)CCC1)c1nc2c(c(=O)[nH]1)Cc1ccccc1OC2 yielded a Percent Effect of 1.42%.
CCn1cc(NC(=O)NCCN2CCCc3ccccc32)cn1 gave a Percent Effect of 7.2%.
With CNC(=O)CN(C)C(=O)c1ccc(-c2nc(C)cs2)cc1 the Percent Effect was -2.2%.
Cc1ccccc1Cc1nc(CSc2nnc(N)n2C2CC2)no1 was tested, and the Percent Effect was 7.43%.
In the case of Cc1nc[nH]c1CN1CCC(C2CCN(CCc3ccccc3)C2)CC1 (stereo not given), the Percent Effect is reported as -0.168%.
Work on CN1CCN(CCOc2ccc(NC(=O)c3ccoc3)cc2)CC1 yielded a Percent Effect of -4.02%.
